The experiment concerns the target Cellular tumor antigen p53 (Homo sapiens) (UniProt P04637). The experiment in a line: Primary qHTS for small molecule compounds that upregulate eGFP-tagged delta133p53alpha (in N-terminal) cells. (AID 2060322).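 For activation: series mostly up to about 56 µM; 0% = DMSO vehicle and 100% = reference activator.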 Note: nearly all actives have a fitted effect of over 75% in size. To be noted: NCI-H358 eGFP-delta133p53alpha fluorescence, 24 h; activation: stronger effect = higher value. The gist of the method: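 NCI-H358 cells pre-induced 24 h with 10 ng/ml doxycycline for eGFP-delta133p53alpha, plated dox-free and exposed 24 h at 37C to titrated compounds. Fixed, Hoechst-stained; gated GFP peak intensity by laser scanning cytometry, normalized to DMSO (0%) and 57.5 uM 5-azacytidine (100%).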

“And” between values parts separate entries of the source, which are not always exact repeats. Equal values may be shown once. Records with an inconclusive call do not appear. Values without a mark were called inactive. The source made the active and inactive calls. Calls come from the whole dose curve; as a rule, active = well fitted activation curve with a large enough effect; inconclusive = small, poorly fitted or top-dose-only effect; inactive = no such curve, though single readings can be large or run the other way.
Potency is the fitted concentration of half-maximal effect.

Sequence of Cellular tumor antigen p53 (Homo sapiens) (P04637 whole entry, looked up): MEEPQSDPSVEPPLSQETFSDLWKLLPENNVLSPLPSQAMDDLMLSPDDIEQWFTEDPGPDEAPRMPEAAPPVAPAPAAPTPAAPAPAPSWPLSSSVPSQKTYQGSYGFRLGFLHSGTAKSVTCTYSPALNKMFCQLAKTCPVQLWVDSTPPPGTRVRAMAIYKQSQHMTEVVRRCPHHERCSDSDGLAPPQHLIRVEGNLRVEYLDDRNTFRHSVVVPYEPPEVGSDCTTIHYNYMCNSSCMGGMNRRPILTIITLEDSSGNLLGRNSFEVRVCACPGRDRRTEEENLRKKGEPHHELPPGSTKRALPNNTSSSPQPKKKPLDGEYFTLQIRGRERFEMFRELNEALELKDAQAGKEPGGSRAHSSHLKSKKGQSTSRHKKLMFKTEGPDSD

On to `Clc1cccc(N2CCNCC2)c1`, for which the activation was 17.5%.

`c1ccc2c(c1)sc1ccccc12`: the activation is -5.02%.

`CC(Cc1ccccc1)NCCCCl` (stereo unspecified): the activation is -27.6%.

Regarding `O=C(Nc1ccc(Br)cc1)c1cc(Br)cc(Br)c1O`, the activation was 29.9%.

Consider `COC1CC(=C(c2cccs2)c2cccs2)C[N+](C)(C)C1` (stereo unspecified), for which the activation was -5.86%.

For the compound `CC(=O)O[C@@]12CO[C@H]1C[C@H](O)[C@@]1(C)C(=O)[C@H](O)C3=C(C)[C@@H](O)C[C@@](O)([C@@H](OC(=O)c4ccccc4)[C@@H]21)C3(C)C`, the Potency is 30.6 µM (active).

Consider `CC1(C)CC/C(=C/c2ccc(Cl)cc2)C1(O)Cn1cncn1` (stereo unspecified), for which the activation was 2.51%.

On to `CNC(C)(C)Cc1ccccc1`, for which the activation was -3.35%.

As for `NC(=O)c1cc([N+](=O)[O-])cc([N+](=O)[O-])c1`, the activation is 0.837%.

`O=c1c(C2CC(c3ccc(-c4ccc(Br)cc4)cc3)Cc3ccccc32)c(O)sc2ccccc12` (stereo unspecified): the activation was -13%.

As to `COc1ccc(Cc2nccc3cc(OC)c(OC)cc23)cc1OC`, the activation was -17.6% and 20.4% and -35.4%.

Take `CC(CC(C(N)=O)(c1ccccc1)c1ccccc1)N(C)C` (stereo unspecified): the activation is -9.6%.

In the case of `CCN(CC)CCc1c[nH]c2ccccc12`, the activation is -8.47%.

On to `C[N+](C)(C)CCOC(=O)C(O)(c1ccccc1)c1ccccc1`, for which the activation was 16.4%.

As to `COC(=O)c1cncn1C(C)c1ccccc1` (stereo unspecified), the activation is -29.3%.

On to `Oc1ccc2[nH]cc(CCCCN3CC=C(c4ccccc4)CC3)c2c1`, for which the activation is 22%.

`CCCC(C)(COC(N)=O)COC(=O)NC(C)C` (stereo unspecified): the activation was -6.69% and 15.9%.

Take `CCN(C(C)=O)c1cccc(-c2ccnc3c(C#N)cnn23)c1`: the activation was -16.4%.

`CCN[C@@H](C)Cc1ccccc1`: the activation is -10.7%.

For the compound `CCCC1CCCCN1` (stereo unspecified), the activation was -16.4%.

In the case of `CN1CC[C@]23c4c5ccc(O)c4O[C@H]2[C@@H](O)CC[C@H]3[C@H]1C5`, the activation is 14.1%.

Take `C[C@H]1CCCC=CC2C[C@H](O)C[C@@H]2[C@H](O)C=CC(=O)O1` (stereo partly specified): the activation was 23.5%.

Turning to `C#C[C@]1(O)C=C[C@@H]2[C@@H]3CCC4=CC(=O)CC[C@@H]4[C@H]3CC[C@@]21CC`, the activation was -3.53%.

Regarding `C[C@]12CC[C@H]3[C@@H](CCC4=CC(=O)CC[C@@H]43)[C@@H]1CC[C@@H]2OC(=O)CCC1CCCCC1`, the activation was -13%.

As to `C1=C2CCCN[C@H]2[C@@H]2C[C@H]1[C@@H]1CCCCN1C2`, the activation was 1.08%.

For the compound `C[C@]12Cc3nonc3C[C@@H]1CC[C@@H]1[C@@H]2CC[C@@]2(C)[C@H]1CC[C@]2(C)O`, the activation is 7.34%.

With `CCOCCOC(C)=O`, the activation was -27.7%.

For the compound `C=C[C@@H]1CN2CCC1C[C@H]2[C@H](O)c1ccnc2ccccc12` (stereo partly specified), the activation is -4.83%.

Turning to `COP(=S)(OC)Oc1ccc(Sc2ccc(OP(=S)(OC)OC)cc2)cc1`, the activation was -14.2%.

Take `CC(=O)[O][Hg][c]1ccccc1`: the Potency is 8.71 µM (active).

As for `CN(C)CCc1ccc(O)cc1`, the activation was -14.3% and -6.21%.

As to `Nc1nc(N)nc(NC2CC2)n1`, the activation is 5.02%.

As for `CC[C@H]1C=CC=CC[C@@H](C)[C@H](O)[C@@](C)(O)C(=O)[C@@H](C)[C@H](O)[C@@H](C)C(=O)[C@@H](C)[C@H](O)[C@@H](C)C=CC(=O)O[C@@H]2[C@@H](C)[C@H](CC1)O[C@]1(CC[C@H](C)[C@H](C[C@@H](C)O)O1)[C@H]2C`, the activation was 11.3%.

Consider `c1ccc(N2CCNCC2)cc1`, for which the activation was -33.3%.

Take `CN1C(=O)CN=C(c2ccccc2)c2cc(Cl)ccc21`: the activation is -7.34%.

With `CN1C[C@@H](NS(=O)(=O)N(C)C)C[C@@H]2c3cccc4c3c(cn4C)C[C@H]21`, the activation was 14.1%.

Consider `NCc1cccnc1`, for which the activation is 6.21%.

For `CC(=O)Nc1cc([As](=O)(O)O)ccc1O`, the activation is -10.9%.

On to `CCC(=O)O[C@H]1CC[C@H]2[C@@H]3CCC4=CC(=O)CC[C@]4(C)[C@H]3CC[C@]12C`, for which the activation was -0.565%.

For `CC1=C2[C@H]3OC(=O)[C@@H](C)[C@@H]3CC[C@@]2(C)C=CC1=O`, the activation was 11.7%.

In the case of `CO[C@H]1CCC(O[C@H]2C[C@H]([C@]3(C)CC[C@]4(C[C@H](O)[C@@H](C)[C@@H]([C@@H](C)C=C(C)C(=O)[C@H](C)C[C@H](C)C(=O)O)O4)O3)O[C@]3(O[C@@H]([C@H]4O[C@@](O)(CO)[C@H](C)C[C@H]4C)C[C@H]3C)[C@H]2C)O[C@H]1C` (stereo partly specified), the activation was 20.4%.

The values above are taken from PubChem BioAssay (NCATS).
